# Among all 420,000 compounds or so, about 64,000 (15%) were called active. Not shown: some 27% with an inconclusive outcome. Only a sample is shown. A number with no mark means an inactive call. The call rests on the fitted dose curve; in most records, active means well fitted inhibition curve with a large enough effect; inconclusive means small, poorly fitted or top-dose-only effect; inactive means flat fitted curve, though single readings scatter.
# Assay: qHTS for Inhibitors of human tyrosyl-DNA phosphodiesterase 1 (TDP1): qHTS in cells in absence of CPT; further: nearly all actives have a fitted effect of over 55% in size
# Conditions: DT40 Tdp1-/- hTDP1 cells, no CPT, ATP luminescence, 48 h; activity change, negative = growth inhibition: at 46.2 µM (top of the series)
# Summary of the method: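 Chicken DT40 Tdp1-/- cells complemented with human TDP1, screened without camptothecin (DMSO vehicle only), 400 cells/well. Compounds pin-transferred, cells incubated at 37 °C for at least 48 hr. Growth read as ATP-dependent luminescence (CellTiter-Glo, 30 min at RT).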
# On the % scale 0 is the no-effect control and ±100 the full control effect; potency means the concentration at half of the fitted maximal effect.
SMILES,"activity change, negative = growth inhibition",Potency
COC(=O)CCCCC1=CCC2C(=O)C=C(O)C2C1 (stereo not drawn),4.57%,
COc1ccc(N2CCN(CCNC(=O)c3nnc(Cc4c(F)cccc4Cl)o3)CC2)cc1,-19.9%,
COc1cc(NC(=O)CN2CCN(S(=O)(=O)c3ccc(Br)cc3)CC2)cc(OC)c1,-12.3%,
O=C(COC(=O)/C=C/c1ccc(Br)o1)Nc1cccc(S(=O)(=O)N2CCOCC2)c1,9.84%,
COc1ccc(S(=O)(=O)NCC(c2ccc(C)cc2)N2CCN(C)CC2)cc1OC (stereo not drawn),-15.7%,
COC(CNC(=O)c1ccc2c(c1)ncn2-c1cc(C)cc(C)c1)OC,-14.3%,
Cc1ccccc1Nc1nnc(C)c(=O)[nH]1,-2.18%,
O=C1NC[C@H](CCCCN2C[C@H](Cc3ccccc3)N(Cc3ccccc3)C(=O)C2=O)N(CCc2ccc(O)cc2)C1=O,-1.84%,
O=C(O)C1CCCN(S(=O)(=O)c2cccc3cccnc23)C1 (stereo not drawn),-2.56%,
COc1cc(OC)cc(-c2nc3ccccc3c(=O)n2NC(=O)c2cccnc2Cl)c1,,inactive
O=C(Nc1nc(-c2cccnc2)cs1)c1ccccc1F,3.03%,
CC(C)CNC(=O)C1(C)CCCN1C(=O)CSc1ccccc1 (stereo not drawn),-14.1%,
C/C(=N/NC(=O)CN1CCN(S(=O)(=O)c2ccc(Br)cc2)CC1)c1ccncc1,-17.6%,
CC(OC(=O)c1cc2ccccc2[nH]1)C(=O)N(C)c1ccccc1 (stereo not drawn),-21.1%,
O=C(c1ccc(Oc2ccc(Cl)cc2)c([N+](=O)[O-])c1)N1CCCC1,,14.6 µM (active)
CCOc1ccc(N(CC(=O)NCCc2ccc(OC)cc2)S(C)(=O)=O)cc1,-11.9%,
COc1ccc(Cn2c(=O)[nH]c3cc(C(=O)N4CCN(C(=O)c5ccco5)CC4)ccc3c2=O)cc1,,11.2 µM (active)
C/C(=N\NC(=O)Cc1ccc(Br)cc1)c1cccnc1,6%,
Cc1ccc(NC(=O)c2ccc(Oc3ncccn3)cc2)cc1,-14%,
CCCC(=O)Nc1ccc2oc(-c3ccc(O)c(Br)c3)nc2c1,-12.9%,
COc1cc(C(=O)NCc2ccncc2)cc(Br)c1OCc1ccccc1,,23.1 µM (active)
Cc1coc(C)c1C(=O)CC1(O)C(=O)N(C)c2ccc(Cl)cc21 (stereo not drawn),-16.7%,
Oc1cccc(CCc2ccccn2)c1,-0.0969%,
CC1(C)CN(CCc2ccccc2)C(=O)[C@H]1CC(=O)Nc1ccc(Br)cc1,-22%,

SMILES,"activity change, negative = growth inhibition",Potency
CC[C@@H](C)[C@@H](C(=O)N1CCN(C(=O)OC(C)(C)C)CC1)n1cc(CCC(=O)O)nn1,-0.0791%,
CCCN(CC(=O)Nc1ccccc1C)C(=O)c1ccc2[nH]c3c(c2c1)CC(C)CC3 (stereo not drawn),,20.6 µM (active)
COc1cc(/C=C/C(=O)OCC(=O)NC(=O)NCc2ccccc2)ccc1OCC#N,-13.8%,
CC(NCCc1ccc(S(N)(=O)=O)cc1)C(=O)NCc1ccccc1 (stereo not drawn),13.9%,
COc1ccc(Br)cc1CN(C)C(=O)C1CC(=O)N(C2CCCC2)C1 (stereo not drawn),,23.1 µM (active)
CCC1CCCCN1S(=O)(=O)Cc1ccccc1Cl (stereo not drawn),-27.8%,
COc1ccccc1C1C(C(=O)N2CCCCC2)=C(C)Nc2nc3ccccc3n21 (stereo not drawn),2.64%,
NC(=O)C1CCN(C(=O)c2cc(S(=O)(=O)N3CCN(c4ccccc4)CC3)ccc2Cl)CC1,,6.51 µM (active)
CC(=O)N(Cc1cc(=O)[nH]c2ccccc12)c1ccc(C)cc1C,-4.22%,
CC1CN(C(=S)Nc2ccc(S(N)(=O)=O)cc2)CC(C)O1 (stereo not drawn),11%,
CCc1ccccc1NC(=O)CSc1nnc(-c2ccncc2)o1,-5.21%,
Cc1cc(C)nc(Nc2cc([N+](=O)[O-])ccc2C)n1,-12.5%,
COc1ccc(N(Cc2cc3cc(OC)ccc3[nH]c2=O)S(C)(=O)=O)cc1,-16.8%,
CC1CCCN(C(=O)Cn2c(=O)oc3cc(S(=O)(=O)N4CCCCC4C)ccc32)C1 (stereo not drawn),-1.35%,
COc1ccc2c(C)c(CCC(=O)NC3CC3)c(=O)oc2c1C,,16.4 µM (active)
O=C(NCCCN1CCOCC1)c1ccc([N+](=O)[O-])cc1[N+](=O)[O-],-13.5%,
CC(C)CNC(=S)NNC(=O)c1nn(C)cc1Cl,-16.3%,
O=C(Nc1ccccc1)N1CCN(Cc2ccccc2)CC1,-9.74%,
CCOC(=O)c1sc2nc(C)[nH]c(=O)c2c1C,-15.4%,
Cc1ccc(CNS(=O)(=O)c2ccc3c(c2)N(C)CCO3)cc1,-25.3%,
O=C(CSc1nnc(-c2ccoc2)o1)N1CCOCC1,-1.48%,
O=C1Nc2cc(Cl)c(Cl)cc2N(O)N1c1cc(Cl)cc(Cl)c1,-19.7%,
COCCC(=O)Nc1ccc2c(c1)CN(C(=O)CCOC)CC2,-6.12%,
Cc1ccccc1Nc1scc(-c2ccc(Br)cc2)[n+]1-c1ccccc1C,,29.1 µM (active)

# Reference: PubChem BioAssay AID686978 (National Center for Advancing Translational Sciences (NCATS), 2013)
